# Test results taken from PubChem BioAssay (Tox21).
# Active and inactive are the calls of the source. Calls come from the whole dose curve.
# Assay: qHTS assay to identify small molecule agonists of the sonic hedgehog signaling (Shh) pathway (AID 1259368);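 note: NIH/3T3-derived 3T3Gli1-Luc cells carrying a stable Gli1-driven firefly luciferase reporter; nearly all actives have a fitted effect of over 15% in size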
# Conditions: NIH/3T3 Gli1-Luc reporter, luciferase, 24 h; series mostly up to 92.4 µM
# Description: National Center for Advancing Translational Sciences [NCATS]
# NIH Chemical Genomics Center [NCGC]
# U.S. Environmental Protection Agency [EPA]
# National Institutes of Environmental Health Sciences [NIEHS]
# National Toxicology Program [NTP]
# The sonic hedgehog (Shh) pathway is essential for normal embryonic development. Dysregulation of the Shh pathway can cause severe developmental defects in organs. Therefore chemicals that interfere with the pathway are potential developmental toxicants. A cell line designated 3T3Gli1-Luc (DMB/OARSA/CFSAN/FDA, Laurel, MD), a NIH/3T3 derived clone containing stably integrated Gli1-Luc reporter is used to detect chemical interference of the Shh pathway, by changes in the expression of the firefly Luc gene under the control of the Gli1 transcriptional response element. This cell line was used to screen Tox21 libraries for identifying and prioritizing the potential developmental toxicants that interfere Shh pathway.
# 3T3 Gli1-Luc cells were dispensed at 2,000 per well in 5uL of culture medium into white solid bottom 1536-well plates (Greiner Bio-One, Monroe, NC) using a Multidrop Combi (Thermo Scientific, Waltham, MA) dispenser. The assay plates were incubated at 37 C and 5% CO2 for 4hr, and then 23nL of compounds dissolved in DMSO and positive control were transferred using a Pintool station (Wako, San Diego, CA). The assay plates were incubated at 37C and 5% CO2 for 24hr. For luciferase read, 4uL of Amplite Luciferase reporter gene assay reagent (AAT Bioquest, Inc. Sunnyvale, CA) was added to each well of the assay plates using Flying Reagent Dispenser (FRD, Aurora Discovery, San Diego, CA) and incubated at room temperature for 30min. The luminescence signal was measured using a ViewLux plate reader (Perkin Elmer, Shelton, CT).
row,Compound,outcome
1,O=P(OC(CCl)CCl)(OC(CCl)CCl)OC(CCl)CCl,inactive
2,CCCCCCCCCCCCCCO,inactive
3,CCCCCCCCCCCCCCCO,inactive
4,COc1ccc(Cl)cc1C(=O)NCCc1ccc(S(=O)(=O)NC(=O)NC2CCCCC2)cc1,inactive
5,CCCCC(CC)COC(=O)CCCCC(=O)OCC(CC)CCCC (stereo not given),inactive
6,CCCCC(CC)COC(=O)C(C#N)=C(c1ccccc1)c1ccccc1 (stereo not given),inactive
7,O=C=NCCCCCCN=C=O,inactive
8,CC(=O)CC(=O)Nc1ccccc1C,inactive
9,Fc1ccc(Br)cc1,inactive
10,OCCOCCN1CCN(C2=Nc3ccccc3Sc3ccccc32)CC1,inactive
11,c1ccc2scnc2c1,inactive
12,O=C(O)c1cc(=O)c2c(OCC(O)COc3cccc4oc(C(=O)O)cc(=O)c34)cccc2o1,inactive
13,O=C(O)c1ccccc1C(c1ccc(O)cc1)c1ccc(O)cc1,inactive
14,CC(=O)OCC(=O)[C@@]12N=C(C)O[C@@H]1C[C@H]1[C@@H]3CCC4=CC(=O)C=C[C@]4(C)[C@H]3[C@@H](O)C[C@@]12C,inactive
15,CCN(CC)c1ccc(C(=O)c2ccccc2C(=O)O)c(O)c1,inactive
16,O=C(O)c1ccc2c(c1)C(=O)OC2=O,inactive
17,N[C@@H](Cc1cc(I)c(Oc2cc(I)c(O)c(I)c2)c(I)c1)C(=O)O,inactive
18,COCCCOc1ccnc(CS(=O)c2nc3ccccc3[nH]2)c1C (stereo not given),inactive
19,OCc1cccnc1,inactive
20,CC1CCC2CC1C2(C)C (stereo not given),inactive

row,Compound,outcome
1,O=C(O)[C@H](O)[C@@H](O)[C@H](O)[C@H](O)CO,inactive
2,C=C(C)C(=O)Nc1ccc(Cl)c(Cl)c1,inactive
3,O=C(O)CC(C(=O)O)C(CC(=O)O)C(=O)O (stereo not given),inactive
4,CCCCCCCCCCCCc1ccccc1,inactive
5,CCCCC(CC)COC(=O)CS (stereo not given),inactive
6,C[C@H]1C[C@@H]2[C@H]([C@@H](O)C[C@@]3(C)[C@H]2CC[C@]3(O)C(=O)CO)[C@@]2(C)C=CC(=O)C=C12,inactive
7,OCCOCCOCCO,inactive
8,OCC(CO)(CBr)CBr,inactive
9,O=C(OCCOCCOC(=O)c1ccccc1)c1ccccc1,inactive
10,CCCCCCCC(=O)OC,inactive
11,CCCCOC(=O)COc1ccc(Cl)cc1Cl,inactive
12,O=C(O)c1cc(O)c(O)c(O)c1,inactive
13,CC(=O)Nc1cccc(O)c1,inactive
14,CCC(O)OC(O)CC (stereo not given),inactive
15,CCc1ccc(CCOc2ccc(CC3SC(=O)NC3=O)cc2)nc1 (stereo not given),inactive
16,CCCCC(CC)CO (stereo not given),inactive
17,CCCCCC/C(C=O)=C\c1ccccc1,inactive
18,CC(C)(N)CO,inactive
19,CCCSc1ccc2nc(NC(=O)OC)[nH]c2c1,inactive
20,c1ccc(OCCOc2ccccc2)cc1,inactive
